HCMV antiviral: human cytomegalovirus inhibition | HFF cells, HCMV-luciferase reporter, 72 h; hits give low values | activity change, negative = inhibition, % at 57.5 µM | actives 4.5% (n = 410,000) | AID 1259415; in the data active = activity change below about -60%; inconclusive = no clear call, values can overlap the other calls; inactive = above about -39%; also: % is scaled to controls: 0 for no effect and ±100 for the full control effect
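After 16 h attachment at 37C, HFF cells received test compound and HCMV-luciferase (1 PFU/cell); reporter luminescence read 72 h later, data normalized against buffer-only and known inhibitor Salinomycin.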
Lassa entry inh: inhibitors of Lassa virus binding or cell entry; Lassa virus pseudotype entry inhibition, cell reporter; Potency, µM (titrated, usually from 37.9 µM), for inactives: at the highest dose activity change, negative = inhibition, actives largely listed as inhibitors; actives 1.2% (n = 300,000); AID 540256; calls by dose curve; tested in HEK293 cells; also: potency is read from the fitted curve at half-maximal effect; % is scaled to controls: 0 for no effect and ±100 for the full control effect; nearly all actives have a fitted effect of over 50% in size
SARS PLpro yeast: SARS-CoV PLP inhibition in yeast | Potency, µM (top dose mostly 32.9 µM), without a hit: at the top dose activity, positive = growth rescue, usual class: activators | actives 0.19% (n = 330,000) | S. cerevisiae expressing SARS-CoV PLpro, growth rescue; calls by dose curve; also: potency is read from the fitted curve at half-maximal effect; 0% is about no effect; nearly all actives have a fitted effect of over 55% in size
Marburg entry inh: inhibitors of Marburg virus binding or cell entry | Potency, µM (titrated, usually from 37.8 µM), inactives show at the top dose activity change, negative = inhibition, actives largely listed as inhibitors | AID 540276 | actives 1.8% (n = 300,000) | Marburg virus pseudotyped entry inhibition, cell reporter; calls by dose curve; tested in HEK293 cells; also: potency is read from the fitted curve at half-maximal effect; % is scaled to controls: 0 for no effect and ±100 for the full control effect
HCV inhibitor: inhibitors of hepatitis C virus infection; Huh7.5.1 HCVcc-Cre infection, luciferase reporter, 44 h; Potency, µM (highest dose often 41.8 µM), for inactives: at the highest dose activity change, negative = inhibition, most hits filed as inhibitors; actives 3.4% (n = 340,000); AID 651820; active = well fitted inhibition curve with a large enough effect; inconclusive = small, poorly fitted or top-dose-only effect, or another doubt; inactive = no such curve, though single readings can be large or run the other way; also: potency is read from the fitted curve at half-maximal effect; % is scaled to controls: 0 for no effect and ±100 for the full control effect
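Cells seeded at 1,000/well and cultured 4 h, then compounds added followed by HCVcc-Cre virus (~0.5 moi). After 44 h further culture, luciferase substrate was added, plates held 15 min at room temperature, and luminescence read for 15 sec.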
FMDV inh: antivirals against foot and mouth disease virus; FMDV antiviral cell-based qHTS; Potency, µM (series often up to 57.9 µM), inactives show at the top dose activity change, negative = inhibition, usual class: inhibitors; actives 1.2% (n = 410,000); calls by dose curve; tested in HEK293T cells; also: read-out not given here; potency is read from the fitted curve at half-maximal effect; % is scaled to controls: 0 for no effect and ±100 for the full control effect; nearly all actives have a fitted effect of over 45% in size
* marks the source's active call; other numbers are inactive results; u = inconclusive; x = not tested or not shown; [ ] = dose if it differs, or a comment. Sampled rows, rich in hits. Any-hit rate of the full collection: about 8%.

SMILES | HCMV antiviral | Lassa entry inh | SARS PLpro yeast | Marburg entry inh | HCV inhibitor | FMDV inh
COc1cc(CN(C(=O)c2ccc(Cl)cc2)C2CCS(=O)(=O)C2)cc(OC)c1OC (stereo not drawn) | 0 | 0%[46.1 µM] | x | 0%[46.1 µM] | x | -2%
CN(C)C(=O)c1ccc(SC(=S)NCc2ccccc2)cc1 | -26 | x | x | x | x | 35µM*
O=C1/C(=C\c2cccc([N+](=O)[O-])c2O)SC(=S)N1Cc1ccccc1 | -64* | x | -9% | x | -16% | u
COc1ccc(-c2noc(CSc3nnc(Cc4ccccc4)n3-c3ccc(Cl)cc3)n2)cc1 | -2 | 4.1µM* | 4% | u | 14µM* | -20%
CC(C)(C)C(=O)CN1C(=O)NC(c2ccccc2)(c2ccccc2)C1=O | 6 | -26%[46.1 µM] | 6% | -2%[46.1 µM] | 17% | 3%
COc1cccc(NC(=O)CSc2nccn2Cc2ccc3c(c2)OCO3)c1 | 30 | 13%[46.1 µM] | x | x | x | 5%
CCN(c1ccc(OC)cc1)S(=O)(=O)c1cc(-c2cc(C)no2)ccc1C(C)C | 0 | x | 23% | x | 13µM* | -13%
CC(C)Oc1ccc(CCN)cc1Cl | 1 | -15% | 18% | u | 6% | -13%
CN(C)C1(CNC(=O)c2ccc(NS(=O)(=O)c3ccc(Cl)c(Cl)c3)cc2)CCCCC1 | -8 | x | 5% | x | u | 15%
CCN1CCN(c2c(S(=O)(=O)c3ccc(C)c(C)c3)cnc3cc(OC)c(OC)cc23)CC1 | -36 | x | x | u | x | -8%
COc1ccccc1CNC(=O)CCCCn1c(=O)c2ccccc2n(CC(=O)Nc2cccc(Cl)c2)c1=O | u | -21%[46.1 µM] | x | 4%[46.1 µM] | x | -21%
CCOC(=O)c1cccc(NS(=O)(=O)c2cc(-c3cnc(C4CC4)o3)ccc2C)c1 | -24 | -20%[46.1 µM] | x | x | x | 16%
COc1cc(C(=O)N2CCc3ccccc32)cc(OC)c1OC | 28 | -7% | -5% | u | 0% | -16%
CC(C)CNc1nc(N)c([N+](=O)[O-])c(N2CCCCCC2)n1 | -99* | -28%[46.1 µM] | -2% | u | u | -22%
Cc1ccc(C(=O)SC2=NCCS2)cc1 | -40 | 4% | -85% | 12% | 10% | 35µM*
CCOC(=O)c1ccc(Nc2nc3ccc(C(=O)c4ccccc4)cc3n3c(C)nnc23)cc1 | -18 | 8%[46.1 µM] | x | -19%[46.1 µM] | x | -10%
O=C1CSC(=S)N1Cc1cccnc1 | -98* | u | -10% | u | u | u
Cc1ccc(-c2cc(-c3ccccc3)cc(-c3ccccc3)[n+]2-c2ccccc2C(=O)O)cc1 | -67* | x | 0% | x | u | u
CC(C)Cn1cnc2c(c(-c3ccccc3)c(-c3ccccc3)n2Cc2ccco2)c1=N | -28 | 6.3µM* | -2% | 2.8µM* | 11µM* | u
CC(C)(C)Nc1nc(N2CCCC2)nc(N2CCCC2)n1 | -36 | u | 2% | u | u | u
COc1cc2c(cc1OC)CN(Cc1cc(=O)n3c(-c4ccccc4)csc3n1)CC2 | -73* | u | 0% | u | -30% | -15%
O=C(C[C@H]1C[C@H](C(=O)N2CCOCC2)[C@@]2(CCC3CCCC3)c3[nH]c4cc(-c5ccco5)ccc4c3CCN2C1=O)NCCN1CCOCC1 | -11 | x | -3% | x | u | u
COc1ccccc1C(=O)O/N=C(\N)c1ccccn1 | 19 | u | -3% | 3.5µM* | 9% | -17%
C/C(O)=C1\C(=O)[C@@H]2[C@H]3c4c[nH]c5cccc(c45)C[C@H]3C(C)(C)N2C1=O | x | x | x | x | x | 3%[97.4 µM]
COc1ccccc1NS(=O)(=O)c1cccc(NC(=O)c2nn(C)c(=O)c3ccccc23)c1 | 33 | x | 2% | x | u | -10%
SMILES | HCMV antiviral | Lassa entry inh | SARS PLpro yeast | Marburg entry inh | HCV inhibitor | FMDV inh
Cc1noc(C)c1-c1nc(NCCN2CCOCC2)c2ccccc2n1 | x | x | x | x | x | -13%
COc1ccccc1N1CCN(C(=O)c2ccc3c(c2)N(Cc2ccccc2)C(=O)c2ccccc2S3(=O)=O)CC1 | 5 | -23%[46.1 µM] | x | 8.9µM* | x | 4%
CN(C)S(=O)(=O)c1cccc(N=C2SCCN2Cc2ccccc2)c1 | -6 | u | 0% | u | 10µM* | u
CCOP(=O)(OCC)C(Nc1ccccn1)c1ccc(F)cc1 (stereo not drawn) | -70* | 26% | -3% | 27% | 17% | -3%
Cc1cc(C)cc(C(=O)N2CC(C)SC2=Nc2cccc(S(=O)(=O)N(C)C)c2)c1 (stereo not drawn) | u | u | 9% | u | u | -25%
COc1cccc(C(=O)NCC2Cc3cccc(-c4nc(C)cnc4C)c3O2)c1OC (stereo not drawn) | x | x | x | x | x | -3%
CC(Oc1ccccc1)C(=O)OCc1cc(=O)n2nc(C(C)C)sc2n1 (stereo not drawn) | -10 | 7%[46.1 µM] | x | x | x | -17%
N#Cc1cccc(NC(=O)c2cc(C3CCCCN3C(=O)c3ccccc3)on2)c1 (stereo not drawn) | u | x | x | x | x | -21%
CCOc1ccc(N(CC(=O)Nc2c(C)n(C)n(-c3ccccc3)c2=O)S(=O)(=O)c2ccc(F)cc2)cc1 | -66* | u | -3% | u | x | 1%
COC(=O)c1ccc2c(=O)[nH]c(CCl)nc2c1 | 1 | u | 0% | 13µM* | u | u
CCOc1ccc(NC(=O)c2ccc(CNc3c(N4CCCC4)c(=O)c3=O)cc2)cc1 | -18 | x | 1% | x | -12% | 23%
Cc1ccc(-c2nc3ccccc3c(=O)n2-c2cccc(C)n2)cc1 | -85* | 6% | -2% | u | -10% | 5%
CCc1ccccc1N(C)S(=O)(=O)c1cc(-c2cc(C)no2)ccc1OC | -33 | x | -1% | x | 14µM* | -17%
Cc1cc2n(n1)CCC(=O)N2Cc1ccc(C(=O)Nc2ccc(F)cc2F)cc1 | 37 | -20%[46.1 µM] | x | x | x | -12%
Cc1ccc(C(=O)CSc2ncnc3sc4c(c23)CCC(C)C4)cc1 (stereo not drawn) | -99* | 5% | 15% | 7% | u | -8%
N#CC1=C2N=C(N)c3ccccc3N2C2=C(C(=O)CCC2)C1c1ccc(F)cc1 (stereo not drawn) | -18 | x | 1% | x | 13µM* | -10%
Cc1ccc2oc(=O)c3cnn(CC(=O)N(C)c4ccc(F)cc4)c3c2c1 | 3 | 0%[46.1 µM] | x | 5%[46.1 µM] | x | -12%
CCOc1cc(CNCc2ccccc2)ccc1OCc1ccc(Cl)cc1 | -85* | u | -5% | u | 22µM* | u
O=C(Nc1ccccc1C(F)(F)F)c1ccc(F)c(S(=O)(=O)N2CCc3ccccc3C2)c1 | 15 | 0%[46.1 µM] | x | x | x | -13%
Cc1cc(C)n(-c2ccc(C(=O)N3CCN(S(=O)(=O)c4ccc(C(C)C)cc4)CC3)cc2)n1 | 9 | x | 18% | x | u | u
COC(=O)CSc1nnc(NC(=O)c2ccc3c(c2)OCO3)s1 | 88 | x | -1% | x | 17% | -10%
COc1ccc2oc(C(=O)N3CCN(S(=O)(=O)c4cccc([N+](=O)[O-])c4)CC3)c(C)c2c1 | -67* | -1%[46.1 µM] | -1% | u | 4% | -29%
CC1(C)CC(=O)C(C2(O)C(=O)N(Cc3ccccc3)c3ccccc32)CO1 (stereo not drawn) | -16 | u | 18% | u | 0% | -9%
COc1ccc(CCC(=O)NNC(=O)Nc2ccc(C(C)=O)cc2)cc1 | 11 | 0.71µM* | -6% | 6% | 3% | 24%
